This note sets out measurements from PubChem BioAssay (Tox21).

Results filed as inconclusive are left out. Unmarked numbers belong to inactive results. The call rests on the fitted dose curve; in most records, active means well fitted activation curve with a large enough effect in the repeat runs; inconclusive means weak or mixed curves; inactive means flat fitted curve, though single readings scatter.
On the % scale 0 is the no-effect control and ±100 the full control effect.

This experiment can be described thus: A CellTox Green Cytotoxicity Assay to monitor cytotoxicity in HEK293 cells - 8 hour (AID 1224884). Further: nearly all actives have a fitted effect of over 35% in size. As to conditions: CellTox Green fluorescence; series mostly up to 76.8 µM; cytotoxicity increase: at the top concentration. The method in brief: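 Cells (HEK293, 600/well) and dye reagent are dispensed together. After 5 h at 37 C, 23 nL compound is pinned in. Plates stay at 37 C for 40 h with fluorescence read at 0h, 8h, 16h, 24h, 32h and 40h.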
Turning to `O=c1oc2c(O)c(O)cc3c(=O)oc4c(O)c(O)cc1c4c23`, the cytotoxicity increase is 7.37% [at 15.8 µM].
In the case of `Cc1nnc(SCC2=C(C(=O)O)N3C(=O)[C@@H](NC(=O)Cn4cnnn4)[C@H]3SC2)s1`, the “cytotoxicity increase” value was 2.4% [at 35.3 µM].
Regarding `Cc1cc(S(=O)(=O)O)c(N)cc1Cl`, the “cytotoxicity increase” value was 11.9%.
On to `COc1cc(C)ccc1C(C)C`, for which the “cytotoxicity increase” value is 2.46%.
In the case of `Cc1ccsc1C(=CCCN1CCC[C@@H](C(=O)O)C1)c1sccc1C`, the “cytotoxicity increase” value is -7.82% [at 35.3 µM].
In the case of `C=CC1CO1` (stereo not drawn) it was 0.414%; in that of `CNCCC(Oc1ccccc1OC)c1ccccc1` (stereo not drawn), 0.912% [at 35.3 µM]; in that of `FC(F)(F)C(F)(F)C(F)(F)C(F)(F)C(F)(F)C(F)(F)C(F)(F)C(F)(F)Br`, -11.3% [at 35.3 µM].
In the case of `CCN(CC)C(=O)N(CC)CC` it was 27.8%; in that of `CN(CC1(C)CCCO1)S(=O)(=O)c1ccc(Cl)c(S(N)(=O)=O)c1` (stereo not drawn), 1.06% [at 35.3 µM]; in that of `O=CCCc1ccccc1`, -2.5%.
Turning to `CN1C(=O)CC(c2ccccc2)C1=O` (stereo not drawn), the “cytotoxicity increase” value was -0.369% [at 35.3 µM].
The value for `CCCN(CCC)C(=O)C(CCC(=O)O)NC(=O)c1ccccc1` (stereo not drawn) was -12.7% [at 35.3 µM]; that for `CC(=O)Nc1ccc(C)c(Cl)c1` was 3.37%.
Turning to `CCCCN1C[C@H](O)[C@@H](O)[C@H](O)[C@H]1CO`, the “cytotoxicity increase” value was -6.22% [at 35.3 µM].
Take `Cc1cccc(C)c1NC(=O)CN1CCCCCC1`: the “cytotoxicity increase” value is 3.33% [at 35.3 µM].
In the case of `CO[C@@]1(NC(=O)CSCC#N)C(=O)N2C(C(=O)O)=C(CSc3nnnn3C)CS[C@@H]21`, the “cytotoxicity increase” value is -8.97% [at 35.3 µM].
In the case of `FC(F)(F)C(Cl)(Cl)Cl`, the “cytotoxicity increase” value is -14.1%.
In the case of `CCC(=O)Nc1ccc(O)cc1` it was 9.35% [at 35.3 µM]; in that of `N#Cc1ccc(C(c2ccc(C#N)cc2)n2cncn2)cc1`, -9.11% [at 35.3 µM]; in that of `CCOc1ccc2nc(N)sc2c1`, 0.092%.
The value for `Cc1ccc([N+](=O)[O-])cc1Cl` was -0.739%.
In the case of `CCc1cc(Cl)c(OC)c(C(=O)NC[C@@H]2CCCN2CC)c1O` it was -0.352% [at 35.3 µM].
